The values that follow come from PubChem BioAssay (NCATS).

Records with an inconclusive call do not appear. Values without a mark were called inactive. The source made the active and inactive calls. The call rests on the fitted dose curve; in most records, active means well fitted inhibition curve with a large enough effect; inconclusive means small, poorly fitted or top-dose-only effect; inactive means no such curve, though single readings can be large or run the other way.
Potency means the concentration at half of the fitted maximal effect.

The test in a line: NS1 protein of Zika virus - qHTS assay to identify small molecule inhibitors in human HEK 293 cells (AID 1347053). Further: nearly all actives have a fitted effect of over 55% in size.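 On activity change, negative = inhibition: plate controls were infected untreated cells for no effect and uninfected cells for full effect.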 Particulars: HEK293 ZIKV MR766 infection, NS1 TR-FRET, 24 h; series mostly up to 46.1 µM; activity change, negative = inhibition: at the top concentration. An excerpt:
National Center for Advancing Translational Sciences [NCATS]
Johns Hopkins University School of Medicine
The non-structural 1 (NS1) protein of zika virus is known to associate with the viral replication complex. This cell-based TR-FRET ZIKV NS-1 assay measures the increased NS-1 protein in human HEK 293 cells after a 24-hour Zika virus infection by a TR-FRET assay readout. A decrease in the Time-resolved fluorescence energy transfer (TR-FRET) signal in this assay by small molecule treatment indicates an inhibitory effect of the small molecule on the expression of Zika virus NS1 correlating with Zika virus replication.
HEK 293 cells were cultured in EMEM (ATCC, Cat. # 30-2003) medium with 10% fetal bovine serum (GE healthcare Life Sciences, Cat. # SH30071.03), and 1% Pen/Strep (Gibco, Cat. # 15140-122). Cells were seeded in the assay plate and incubated at 37 C with 5% CO2 for 20 hours. Compounds were added to cells and incubated for one hour before addition of ZIKV MR766 strain solution to cells (MOI = 0.5). After an incubation at 37 C for 24 hours, the reagent mixture of TR-FRET ZIKV NS1 assay using two anti-ZIKV NS1 antibodies was added to assay plates. The TR-FRET signals in assay plates were measured using an Envision plate reader (PerkinElmer). Data were normalized by using the cell-containing wells without ZIKV as a negative control (0% NS-1) and wells containing ZIKV infected cells as a positive control (100% NS-1 level).
Background: Quantitative high-throughput screening tests each substance at several concentrations.
`Oc1ccc(CCNCCCCCCNCCc2ccccc2)cc1O`: the “activity change, negative = inhibition” value was 4.58%. In the case of `Nc1ccc(C(=O)OCC(O)CO)cc1` (stereo not given), the “activity change, negative = inhibition” value is 0.975%. Consider `NS(=O)(=O)c1cc(C(=O)NN2C[C@H]3[C@H]4CCC(C4)[C@H]3C2)ccc1Cl`, for which the “activity change, negative = inhibition” value was 1.27%. The same measure, in the same setting: for `COc1ccc(-n2nc(CCC(=O)N(C)O)cc2-c2ccc(Cl)cc2)cc1` the value was 11.1%. Still for that read-out and setting: the same measure for `CC(=O)OCC(=O)[C@@]1(O)CCC2C3CCC4=CC(=O)CC[C@]4(C)C3[C@@H](O)C[C@@]21C` (stereo not given in full): -6.22%.

Regarding `CCC[C@H](N[C@@H](C)C(=O)N1[C@H](C(=O)O)C[C@@H]2CCCC[C@@H]21)C(=O)OCC`, the “activity change, negative = inhibition” value is 9.62%. On the same count and under the same terms, the same measure for `O=C1CC[C@H](C(=O)N2CCCCC2)N1`: 9.78%; for `Clc1ccc2c(c1)Nc1ccccc1S2`: 4.63%; for `Cc1ccccc1C(=O)N1CC/C(=N\OS(=O)(=O)O)c2ccc(Cl)cc21`: -0.673%.

Consider `O=C(O)Cn1cnnn1`, for which the “activity change, negative = inhibition” value is 0.385%. On the same count and under the same terms, the same measure for `CC(C)Cc1ccc(C(C)C(=O)OCc2ccccn2)cc1` (stereo not given): -2.02%; for `CNC(=O)c1cnn(-c2nc(N)c3ncn([C@@H]4O[C@H](CO)[C@@H](O)[C@H]4O)c3n2)c1`: -3.62%; for `CC(C)=CCNc1ncnc2c1ncn2[C@@H]1O[C@H](CO)[C@@H](O)[C@H]1O`: 10.1%. On the same count and under the same terms, for `c1ccc2c(c1)CCc1ccccc1N2` the value was 1.93%. On the same count and under the same terms, for `O=C(O)CCCC[P+](c1ccccc1)(c1ccccc1)c1ccccc1` the value was 4.61%; for `CC(=O)Nc1ccn(C2COC(COC(=O)c3ccccc3)O2)c(=O)n1` (stereo not given), -0.505%; for `OCCOCCN1CCN(C(c2ccccc2)c2ccc(Cl)cc2)CC1` (stereo not given), 1.27%.

For the compound `N=C(N)c1ccc(OCCCOc2ccc(C(=N)N)cc2)cc1`, the “activity change, negative = inhibition” value is -1.4%.

Take `CCCCCC[C@@H](CCC)C(=O)O`: the “activity change, negative = inhibition” value was -1.53%. With `NC(N)=NCCCCN=C(N)N`, the “activity change, negative = inhibition” value was 9.59%.

Take `Cc1cc(C(C)(C)C)c(O)c(C(C)(C)C)c1`: the “activity change, negative = inhibition” value was -16%. Same read-out and setting: the same measure for `CC(=O)[C@H]1CC[C@H]2[C@@H]3C=CC4=CC(=O)CC[C@@]4(C)[C@@H]3CC[C@]12C`: 11.7%; for `O=C(O)c1ccccc1S`: 6.96%; for `CN(C)CCN1CCN(c2cccc(Cl)c2)C1=O`: 5.79%. On the same count and under the same terms, for `CC(C(O)c1ccccc1)N(C)CCOC(c1ccccc1)c1ccccc1` (stereo not given) the value was 31.3%; for `CN1CCC(N(Cc2cccs2)c2ccccc2)CC1`, 0.306%. Still for that read-out and setting: for `C=CC[N+]1([C@H]2C[C@H]3[C@@H]4CC[C@H]5C[C@H](OC(C)=O)[C@@H](N6CCCCC6)C[C@]5(C)[C@H]4CC[C@]3(C)[C@H]2OC(=O)CC)CCCCC1` the value was -8.43%; for `CC(=O)c1ccc(O)c(C(N)=O)c1`, -17.5%; for `CSc1ccc(/C=C2/C(C)=C(CC(=O)O)c3cc(F)ccc32)cc1`, 0.272%. Take `CCC(CN)=C(c1ccccc1)c1ccccc1`: the “activity change, negative = inhibition” value was 8.84%.

Consider `CN1CC[C@H](c2c(O)cc(O)c3c(=O)cc(-c4ccccc4Cl)oc23)[C@H](O)C1`, for which the Potency was 1580 nM (active).

As to `C=CCOc1cc(Cl)ccc1C(=O)NCCN(CC)CC`, the “activity change, negative = inhibition” value was -0.745%. The same measure, in the same setting: the same measure for `O=C(O)[C@@H](O)[C@H](O)[C@H](O)[C@@H](O)C(=O)O`: -2.76%. `Cc1sccc1Br`: the “activity change, negative = inhibition” value is -6.41%. The same measure, in the same setting: for `C[N+](C)(C)CCO` the value was -13.3%; for `CCc1cccc2c(CCO)c[nH]c12`, -3.15%.

Turning to `COC(=O)[C@H]1[C@H]2C[C@@H]3c4[nH]c5cc(OC)ccc5c4CCN3C[C@H]2C[C@@H](OC(=O)/C=C/c2ccc(O)c(OC)c2)[C@@H]1OC`, the “activity change, negative = inhibition” value was 23.7%.

As to `CC(C)(C)c1ccc(C(=O)CCCCl)cc1`, the “activity change, negative = inhibition” value is -7.71%.

Consider `CC(C)(C)C(=O)OCOC(=O)C1N2C(=O)CC2S(=O)(=O)C1(C)C` (stereo not given), for which the “activity change, negative = inhibition” value was 7%. Still for that read-out and setting: for `CC(Oc1c(Cl)cccc1Cl)C1=NCCN1` (stereo not given) the value was -1.73%.
